The full list was thinned out, with hits kept by preference.
Tg IFNy HTS – T. gondii growth inhibition under IFN-gamma. Toxoplasma gondii growth in IFN-gamma-treated host cells; hits give low values. activity change, negative = inhibition, % (concentration not given with the values). actives 3.8% (n = 69,000). AID 1259416; in the data active = activity change below about -70%, passing the limit was not always enough;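 also: host cells are HeLa cells infected with Toxoplasma gondii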
An asterisk follows results filed as active; i = inactive; ! = not confirmed by another sample.

SMILES	Tg IFNy HTS
Fc1cnc(NC2COC3(CCCN(CC4CCOCC4)C3)C2)nc1 (centres undefined)	-2
CN(C)CC1(O)CCCN(C(=O)Nc2ccc(-c3ccccc3)cc2)CC1 (centres undefined)	10
Cc1ccc(NC(=O)CN2C(=O)CCc3cc(Br)ccc32)cc1F	18
Cc1ccc(-c2nnc(-c3nc(NCc4cccc(C)c4)c4ccccc4n3)o2)cc1	24
C[C@H](CO)N1C[C@H](C)[C@@H](CN(C)Cc2cccc3c2OCCCO3)OCc2cnnn2CCCC1=O	201
Cn1cc(-c2nc3c(c(NC4CC4)n2)CN(S(=O)(=O)c2cccc(F)c2)CC3)cn1	-74*
Cc1ccccc1-c1ncc(-c2c(-c3ccccc3)ncn2CCO)cn1	-2
Cc1cccc(-c2nnc(-c3nc(NCCc4cnc[nH]4)c4ccccc4n3)o2)c1	121
COc1ccc(C2=NC3(CCN(CC(=O)Nc4ccccc4F)CC3)NC2=O)cc1	26
CCCN1C(=O)CCc2cc(NS(=O)(=O)c3ccc(CC)cc3)ccc21	-82*
CCCc1c(C(=O)OCC)cnn1-c1ncc(C(=O)OC)c(C(F)(F)F)n1	-19
Cc1ccc(-n2c(SCC(=O)Nc3nc(C)cs3)nnc2-c2ccoc2C)cc1	-16
Cc1ncc(CN2CCSCC2)c(CO)c1O	-76*
COc1cc(NC(=O)c2nc(Nc3ccccc3)c3ccccc3n2)cc(OC)c1OC	95
COc1ccc(S(=O)(=O)N(C)C[C@@H]2OCCCC[C@H](C)Oc3ccc(NC(=O)Cc4ccccc4)cc3C(=O)N([C@H](C)CO)C[C@H]2C)cc1	-28
Cn1cc(CN2CC[C@H]3[C@@H]2CCN3C(=O)c2cccs2)cn1	4
Cc1nn2c(Cl)c3c(nc2c1-c1ccc(F)cc1)CCCC3	59
CN(C)CC/C=C1/c2ccccc2COc2ccccc21	16
O=C(N1CCCCC1)C12CC3CC(CC(C3)C1)C2	18
Cn1ccnc1CN1CCC2(COCCN(Cc3ccoc3)C2)C1 (centres undefined)	11
CC1CCN(S(=O)(=O)c2ccc3c(c2)CCC(=O)N3CC(=O)Nc2ccccc2F)CC1	23
CN1CCC(n2cc(-c3ccnc(N)c3)c(-c3cccc(F)c3)n2)CC1	-97*
CCCC(=O)N1CCc2c([nH]c3ccccc23)C12C(=O)Nc1ccc(Br)cc12 (centres undefined)	-82*
CC(C)N1CCO[C@H]2CN(Cc3cnn(C)c3)C[C@@H]21	-13
O=C(c1cscn1)N1CCc2ncnc(-c3ccccc3)c2CC1	12
SMILES	Tg IFNy HTS
Cc1ccsc1[C@@H]1CCN(C(=O)c2ccc(-n3cnnc3)cc2)C[C@H]1O	-81*
Cc1cccc(-c2nnc(-c3nc(NCc4ccc(N(C)C)cc4)c4ccccc4n3)o2)c1	6
O=C1NCC2(CCCN(C(=O)Cn3c(C4CC4)nc4ccccc43)CC2)O1 (centres undefined)	-8
COc1cc(OC(C)=O)c(-c2cc(OC(C)=O)c(OC)cc2OC(C)=O)cc1OC(C)=O	104
COc1ccccc1-c1nc(Cc2noc(-c3ccc(F)cc3)n2)c(C)o1	23
Nc1[nH]nc2nnc(-c3c(-c4ccccc4)nn4ccccc34)cc12	-45
Nc1ncnc2c1ncn2C1OC(COP(=O)(O)O)C(O)C1O (centres undefined) (tested in a mixture with another compound)	18
CC(C)c1nn(-c2ccccc2)c2c1C(c1ccoc1)CC(=O)N2 (centres undefined)	-28
O=c1[nH]c(NCCO)nc2sc3c(c12)CCCC3	9
O=C(CCC(=O)c1cccs1)c1cccs1	240
CC(CC(=O)Nc1nc(C(C)(C)C)cs1)n1cncn1 (centres undefined)	5
O=C(O)c1cc(-c2ccc3c(c2)OCO3)nc2ccc(Br)cc12	8
Cc1ccc(F)cc1NC(=O)c1nnn(Cc2nc(-c3ccccc3C)oc2C)c1C	105
CCn1cc(CN2CCN(S(=O)(=O)c3ccc(OC)c(NC(C)=O)c3)CC2)cn1	10
Cc1ccccc1-c1nc(CN2CCN(C(=O)NC3CCCC3)CC2)c(C)o1	1
COc1ccc(S(=O)(=O)N2CCc3nc(-c4ccc(C)cc4)sc3C2)cc1OC	16
Cc1ccc(Nc2cccc3ccccc23)cc1	-119*
O=C(Cn1ncc2c(N3CCN(c4ccccn4)CC3)ncnc21)Nc1ccccc1Cl	97
Cc1cc(NC(=O)c2ccccc2)no1	79
CCN(CC)C(=O)c1cc(C)nc2c1c(=O)n(Cc1nc(-c3ccccc3)oc1C)c(=O)n2C	4
CN(Cc1cccc2ncccc12)C(=O)c1cccc(C2CCNC2)c1 (centres undefined)	4
Cn1c(=O)c(-c2nc(-c3ccc4c(c3)OCO4)no2)c(O)c2ccccc21	107
CCOC(=O)C1=C(N)Oc2ccc(Br)cc2[C@H]1[C@H](C#N)C(=O)OCC	-75*
O=C(Nc1cnn(Cc2ccccc2F)c1)c1ccc(N2CCCCC2)cc1	-95*
CN(C)C1CCN(C(=O)c2cc(-c3cnc(-c4cccc(F)c4)nc3)cn2C)CC1	-25
SMILES	Tg IFNy HTS
COCC(C)NCc1cc(-c2ccccc2)cn2c(=O)n(C)nc12 (centres undefined)	119
COc1ccc(-n2nc(C(=O)O)nc2C)cc1	24
CN1C(=O)N(CCc2ccccc2)C(=O)C12CCN(Cc1ccc3c(c1)OCO3)CC2	3
COc1ccccc1OCC(=O)N1CCC[C@]2(C[C@@H](OC)CO2)C1	4
COc1ccc(-c2cnc3c(-c4cccc5ncccc45)cnn3c2)cc1	-23
COc1ccc(-c2nc3c(s2)CN(S(=O)(=O)c2ccc(F)cc2)CC3)cc1OC	18
COc1cc(NC(C)CCCN)c2ncccc2c1 (centres undefined)	28
CC1(C)CC1(CNC(=O)CCC(=O)NC1CCCC1)c1ccccc1 (centres undefined)	53
COc1ccc(CCNc2ncnc3c2cnn3-c2ccccc2)cc1OC	21
COCC1CCCN(C(=O)c2ccc(-c3cccnc3)nc2)C1 (centres undefined)	4
Cc1cccc(S(=O)(=O)N2CC[C@H]3[C@@H]2CCN3c2ncccn2)c1	2
O=C(COc1ccc(-c2cnc3ccccc3n2)cc1)c1cccs1	-85*
COc1cc(C(=O)N2CCc3c([nH]c4ccccc34)C2c2ccc(Cl)cc2)cc(OC)c1OC (centres undefined)	1
CCOCC1CN(C(=O)c2ccco2)Cc2cnn(C)c21 (centres undefined)	-10
C[C@@H]1CCCCO[C@H](CN(C)C(=O)C2CCCCC2)[C@H](C)CN([C@H](C)CO)C(=O)c2cc(NS(=O)(=O)c3ccccc3)ccc2O1	-145*
O=C(c1ccccc1F)N1C[C@H](OCc2cccnc2)[C@@H]2COC[C@@H]21	-1
CCOc1ccc(C(=O)NCCc2csc(-c3ccc(OC)cc3)n2)cc1	38
O=C(Cn1nnc(-c2cccs2)n1)NCCC1=CCCCC1	-7
CNC(=O)c1ccc(-c2nc(CN3CCN(S(=O)(=O)Cc4ccccc4)CC3)c(C)o2)cc1	79
Cn1cc(CN2CCc3ncnc(-c4cccc(F)c4)c3CC2)cn1	-6
CCOC(=O)CSc1nc(NCCc2ccc(OC)c(OC)c2)c2ccccc2n1	2
Cc1coc2c1C(=O)C(=O)c1c-2ccc2c(C)cccc12	-72*
CNC1(c2ccc(OC)cc2)Oc2ccccc2C(C#Cc2ccccc2)=C1C (centres undefined)	-107*
CCCc1cc(=O)[nH]c(SCC(=O)N2CCN(c3ccccc3OC)CC2)n1	27
CCOC(=O)C(C)NC(=O)c1nc(-c2ccc(C)cc2)n2c1CCCCC2 (centres undefined)	-106*
CCc1cnc(N2CCC(N(C)Cc3cccnc3)CC2C(=O)O)nc1 (centres undefined)	2
COc1cc2c(cc1OC)C(c1c(C)nn(-c3ccccc3)c1Cl)CC(=O)N2 (centres undefined)	-47
CCCCc1nc2cc(/C=C/C(=O)NO)ccc2n1CCN(CC)CC	-82*
NC(=O)[C@H](Cc1ccccc1)N1Cc2ncccc2C1=O	2

Assay outcomes deposited in PubChem BioAssay by Broad Institute.
